# In paper PMC12136788:
# The full ranking holds about 24,000 sequences; the median of “enrichment r” is about 0.99, and the highest 2% start at about 3.7. The list is a sample of the results.
# T1: UNK ZnF1-3 (human, UniProt Q9C0B0 31-174)
# T1 sequence: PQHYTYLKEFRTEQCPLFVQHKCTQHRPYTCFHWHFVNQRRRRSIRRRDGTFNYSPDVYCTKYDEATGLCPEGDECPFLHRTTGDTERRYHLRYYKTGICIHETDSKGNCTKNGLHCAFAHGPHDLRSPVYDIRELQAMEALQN
# B1: chr9:35286173:35286174:+_ENSMUSG00000038119_ENSMUST00000042842|mus_hu|FALSE|FALSE (ssRNA)
# RNA: GGGAGUUCUACAGUCCGACGAUCAGUGUUAUUGUUACUUGAUGGAAUGUACGUCCACUUUAGCAUGAUCUGAGUAUCGCUGACAGCCUCUGUGUAUGCAAUGUGAGGUCCAGUUAUUGGACGGCUGGAAAAGCGAUUGGGGAACAACAGAGGAUUGAGCAUCA
# B2: chr1:39494564:39494565:+_ENSG00000168653_ENST00000372967|hu_hu|hu_hu_hu_mus_True|28_68 (ssRNA)
# RNA: GGGAGUUCUACAGUCCGACGAUCAUGCAUUCGCCUCAUCGUUUUGUACCGAAGCAAGCACUCUUCGAAAUCAUCAUACUCUAUCUUGCACUCCUUUUUCGCCCGGGUAUAACCGAUCCCGUGUGCACACUCUAUCCACUCUUUCAACAGAGGAUUGAGCAUCA
# B3: 3369786_3369906_1343_3pUTR_ENSMUSG00000025899_ENSMUST00000053407|mouse|control|control (ssRNA)
# RNA: GGGAGUUCUACAGUCCGACGAUCAGUCCUUGUUGAUGCCAAGGUAUUUUCCAUUUCCACAUCCGAUAUCUGCCACUAUGGAACCACUUGGCAAAGCUUUCAGGAACUCUACUAUGCGUGGCCAUGGGCUAUGUCUUGUGCUGCCAACAGAGGAUUGAGCAUCA
# B4: chr7:141450121:141450122:+_ENSG00000106028_ENST00000265304|hu_mus|hu_hu_hu_mus_True|68_88 (ssRNA)
# RNA: GGGAGUUCUACAGUCCGACGAUCUCAUCCGUUCUAUGCCUUUUCUUUCGUCUGGUCACUCAGAAAUAUAAUAUUAUCAGCUAUGAUUGUUGUUGCUUGCCGCCUCACAUUGUUUUUAUCCAUGUACUCGCCAUAGUCCACUUUCAACAGAGGAUUGAGCAUCA
# B5: 139369022_139369142_3059_CDS_ENSG00000148396_ENST00000313050|human|control|control (ssRNA)
# RNA: GGGAGUUCUACAGUCCGACGAUCGUCAGAAUGGGACGGGUUGUACACGUUUACAGGAUUUUCCAAAGUCCUGCUUAAGGUAAAGUCUAGGGCUCCGUAAGUGUCUUCCUGAUGACUGGAAUGGUUUGCCUUAUUACCAUCAGGCAACAGAGGAUUGAGCAUCA
# B6: chr1:109605286:109605287:-_ENSG00000197780_ENST00000461096|hu_mus|hu_hu_hu_mus_True|8_108 (ssRNA)
# RNA: GGGAGUUCUACAGUCCGACGAUCAAGAACAAUAACAACAUUCAGUAACCUCUUUAAAUGCAAUUAUCCUUAUUAUAAGCUAAGCAGAAUAAUAAUUUAAUACCGUAAGUGAACUACACACAAAGCCGUGUAUUCAGAAAUGGUCAACAGAGGAUUGAGCAUCA
# B7: 25140584_25140782_2291_CDS_ENSMUSG00000026965_ENSMUST00000028341|mouse|control|control (ssRNA)
# RNA: GGGAGUUCUACAGUCCGACGAUCUGCCCAGAAGAGCAGUAGCUCCUCUUCCUUCUGGUCAGCCUGGGAGGCCAUGCCUGAGUCACUCUCAUCAUCACUGUCAAUCAGCACCAUGUUGUCCCUAUCCUGAGGCCGCUCUUCCUCCAACAGAGGAUUGAGCAUCA
# B8: chr15:23003119:23003120:+_ENSG00000068793_ENST00000560848|hu_mus|FALSE|FALSE (ssRNA)
# RNA: GGGAGUUCUACAGUCCGACGAUCUUAUAAAGUUAAGCUUUCAGAUCAAAAGUAGGUUCAGACAUAAUGGAAAAUAGCCCCUAAAAAUUUCAAUAUAGUUUACAUAAAGACAAACAUGCCAUCAGUUACUGGGAUGCUGUGAGCCAACAGAGGAUUGAGCAUCA
# B9: chr11:60965468:60965469:-_ENSMUSG00000042506_ENSMUST00000041683|mus_mus|motif|central (ssRNA)
# RNA: GGGAGUUCUACAGUCCGACGAUCCUAACCACAGUACAAUCAUUGGAUUUUUUUUCCCUCACGAUUUUUUAUUUCAAAGCGGUAAUAAAUGAAACAAACCACUUGUCAAAAAGAACAAUGAUUUUACACAAGGAAAAGCAUACACAACAGAGGAUUGAGCAUCA
# B10: chr17:87833181:87833182:-_ENSMUSG00000036438_ENSMUST00000040440|perfect_dup|motif|central (ssRNA)
# RNA: GGGAGUUCUACAGUCCGACGAUCCGGGCUUAGAUAUAGCCAGAGUAAGCCACAUGCAACAUGUUACUUCAUCAAUUUUCGGAAAUAAGGUUUAAGGACAAUGACAGUAAGAUAAGGGAAGAAAACAUGGAGGAAUGAAGUCCUCAACAGAGGAUUGAGCAUCA
# B11: chr18:52893488:52893489:-_ENSG00000196628_ENST00000354452|hu_hu|hu_hu_hu_mus_True|8_18 (ssRNA)
# RNA: GGGAGUUCUACAGUCCGACGAUCUAUUUAGACCAUUUCCGCGGAGUUAUGGCAUUUACUCAGUGCUGAUAGGUGGAAAAACUACUUCAACAGGGAUUUUUUUUUUCCUUAAUACAUGCCAAGAAUUGUGUGGCUGUAAAACAGCAACAGAGGAUUGAGCAUCA
# B12: 137534387_137536831_709_CDS_ENSG00000094880_ENST00000394886|human|control|control (ssRNA)
# RNA: GGGAGUUCUACAGUCCGACGAUCCUCCUCUAUCAACUGCAACUCUGUGUAUAUAUGAGCCAGAAAAAACUCUUUCAUCCAGGUGUCUGGCAAAGACAGGAACUUCAGCAUCUCUUUGUCUGUGAUCAGGUUACAGAGUUCUAACAACAGAGGAUUGAGCAUCA
# B13: chr16:94651144:94651145:+_ENSMUSG00000040785_ENSMUST00000117648|mus_hu|mus_mus_mus_hu_True|68_108 (ssRNA)
# RNA: GGGAGUUCUACAGUCCGACGAUCAUUCUCUUGGAUCAAGUGGCGAAUAACAUAGUCCACUGCUUCAUGGACAAAAUUUCUGCUAGAAAAACAGGUUGUAUAGUCUUCUGUGCUCAAAACUUUCCAAGAAAGCAAUUCUUUGAGCAACAGAGGAUUGAGCAUCA
# B14: chr14:89307221:89307222:+_ENSG00000165533_ENST00000346301|hu_mus|hu_hu_hu_mus_False|58_98 (ssRNA)
# RNA: GGGAGUUCUACAGUCCGACGAUCUCCUGUUUGGUUAGUUCCAGGGAGCUUCAAAGAUGUGCCAGGGCGUGGGACCUGAGCUAUAGCAUUUUCAUCCAGGAUCAUUUCAGCAAUUCCUUCCUGGUCCACAUCAAUUUCAUCUAUCAACAGAGGAUUGAGCAUCA
# B15: chr3:179287964:179287965:+_ENSG00000136518_ENST00000429709|hu_hu|hu_hu_hu_mus_True|88_108 (ssRNA)
# RNA: GGGAGUUCUACAGUCCGACGAUCCUUUAGAGGUGAAAUGGCCUCCAUAUUCUCCCUGGGCACGCGGAGGGCAUUGGUGUCUAUGUAGUAGGUGGGCCCGCCCUGCUUGCCUUUGUCACCAUCAAUCUCCAUCAUUGUACUUCCCAACAGAGGAUUGAGCAUCA
# B16: chrX:71549400:71549401:+_ENSMUSG00000019087_ENSMUST00000019231|mus_hu|mus_mus_mus_hu_False|8_98 (ssRNA)
# RNA: GGGAGUUCUACAGUCCGACGAUCGCAGUAGGAAGAGCAAACCUUUCCAGUCCAGUGCGCUGCAGGGUGGGAAAGCAACAACACGGACACCGUCCCACCCUCAACCCCCCCACUGGCACAGGGUCACAUCUGGGUCAUCAAAGACAACAGAGGAUUGAGCAUCA
# B17: 120770645_120770765_141_5pUTR_ENSMUSG00000043207_ENSMUST00000058754|mouse|control|control (ssRNA)
# RNA: GGGAGUUCUACAGUCCGACGAUCCUCAGCGACACGCGUCCCUCGGAGAGUGCCAGCGGUGUCACAACAAUACGGGUCCCUUCCGAGGGCUUCUUCAGACGCCCAUUCCCUCAGCUUUGCCAGAAGUGUCACAAAGACACGAUUCAACAGAGGAUUGAGCAUCA
# B18: chr7:118215947:118215948:-_ENSMUSG00000005610_ENSMUST00000162415|mus_mus|FALSE|FALSE (ssRNA)
# RNA: GGGAGUUCUACAGUCCGACGAUCGGUCCUUGCAAUAGACUGCCUCUGCUUGAGAACUUAGGAUGUAAUUAUUGCAUGCUGCUAAUAUUCUAUCUAAACAUUAAGGAUACUCCUAAAGUAUUUGAUGGUAGACUAUGAUUAAGACAACAGAGGAUUGAGCAUCA
# B19: 78432385_78432637_487_CDS_ENSG00000162613_ENST00000370768|human|control|control (ssRNA)
# RNA: GGGAGUUCUACAGUCCGACGAUCUUCAGGUGUUCCAGUUAACAUACAGGACCUUUCUGGAAGGCCACCACUGUCAGGAGCUAUCUGUAUUUUGCAUCCAGAUUCCUGUUGUAUGCGUGAGAUCUGUUCACCUCCUCUGCCAAUCAACAGAGGAUUGAGCAUCA
# B20: chr8:35203877:35203878:-_ENSMUSG00000031513_ENSMUST00000033910|mus_hu|FALSE|FALSE (ssRNA)
# RNA: GGGAGUUCUACAGUCCGACGAUCGGAAGGGCACAUCCAAGCAUCAAAAACAUCAGUCCGAUUGCUCCUCCAAAGGACAAACUAAUCAAAGCUUUGAUGCCUGCCAUGGCGGUGACGUCGCUCCUGGCUCCACGACCCGAGGCGCAACAGAGGAUUGAGCAUCA
# B21: chr2:48026839:48026840:+_ENSG00000116062_ENST00000540021|hu_hu|hu_hu_hu_mus_False|38_108 (ssRNA)
# RNA: GGGAGUUCUACAGUCCGACGAUCAUAGUGUGCCACUAGCGUCCUAAAUCUGGAACAGUGGCGGUCAUCCGAAAACUGGCCGAUGAAAAACUUGCCCAGUGAAGUAUCCACAAAGCAAACACCAUACACACGAGUGUGACCAGACAACAGAGGAUUGAGCAUCA
# B22: chr16:46990815:46990816:-_ENSG00000069345_ENST00000563158|hu_hu|motif|central (ssRNA)
# RNA: GGGAGUUCUACAGUCCGACGAUCUCAAAAUGAAGAUGUAAAGCUUUGUGGUUAGUUUAAAUUAUACACUCUGUAGAUACGGUACCAAUUUUAAAAGUUAUACAUAGACCAACAGAUGUCCCUCAGUUCAUCUGGAUUGAUAAGCAACAGAGGAUUGAGCAUCA
# Target: T1, UNK ZnF1-3
# Experiment: nsRBNS (natural sequence RNA bind-n-seq); RBNS binding buffer (assumed for nsRBNS): 25 mM Tris pH 7.5, 150 mM KCl, 3 mM MgCl2, 0.01% Triton X-100, 500 ug/ml BSA, 20 U/ml SUPERase-In, 4 C; UNK is unkempt and MSI1 is Musashi-1; names of the RNAs are library labels; protein concentration not given here; high values mean tight binding
row,Binder,binding signal
1,B1,1.04 enrichment R
2,B2,0.701 enrichment R
3,B3,0.678 enrichment R
4,B4,0.541 enrichment R
5,B5,0.675 enrichment R
6,B6,0.741 enrichment R
7,B7,1.06 enrichment R
8,B8,2.11 enrichment R
9,B9,0.852 enrichment R
10,B10,2.55 enrichment R
11,B11,1.05 enrichment R
12,B12,1.71 enrichment R
13,B13,0.52 enrichment R
14,B14,0.829 enrichment R
15,B15,0.786 enrichment R
16,B16,0.928 enrichment R
17,B17,0.703 enrichment R
18,B18,1.31 enrichment R
19,B19,0.709 enrichment R
20,B20,2.82 enrichment R
21,B21,1.07 enrichment R
22,B22,0.61 enrichment R
